# From PubChem BioAssay
# In the library only some 6% were active in any assay of this set; here they are far more common.
# DRD3 antagonist: blocks the human D3 dopamine receptor. P35462. D3R cells, DiscoveRx beta-arrestin luminescence, antagonist mode; active compounds read low. max response, negative = inhibition, %. 360,000 compounds, 2.5% hits; in the data active = max response below about -50%; inconclusive = no clear call, values can overlap the other calls; also: % is scaled to controls: 0 for no effect and ±100 for the full control effect
#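 Cells expressing the human receptor were seeded at 1500 cells/well, incubated overnight at 37 degrees C in 5% CO2, then exposed to library compounds with dopamine controls for 90 minutes at 37 degrees C before luminescent detection.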
# DRD3 agonist: activates the human D3 dopamine receptor; 410,000 compounds, 0.58% hits; D3R DiscoveRx beta-arrestin cells, luminescence, 90 min; max activation, %; P35462; AID 652048; in the data active = max activation above about 30%; also: 0% is about no effect
#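 Cells at 1500/well, incubated overnight, then treated with pinned compounds (dopamine as control) for 90 min at 37 degrees C. DiscoveRx reagent added for 30 - 60 minutes at room temperature; luminescence read.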
# D1 potentiator: enhances dopamine response at the human D1 receptor; HEK293 TREx D1 cells, calcium flux, dopamine EC20 potentiation; potentiation, % at 10 µM; 360,000 compounds, 0.036% hits; in the data active = potentiation above about 30%; also: 0% is about no effect
# Target sequence (P21728 whole entry, looked up): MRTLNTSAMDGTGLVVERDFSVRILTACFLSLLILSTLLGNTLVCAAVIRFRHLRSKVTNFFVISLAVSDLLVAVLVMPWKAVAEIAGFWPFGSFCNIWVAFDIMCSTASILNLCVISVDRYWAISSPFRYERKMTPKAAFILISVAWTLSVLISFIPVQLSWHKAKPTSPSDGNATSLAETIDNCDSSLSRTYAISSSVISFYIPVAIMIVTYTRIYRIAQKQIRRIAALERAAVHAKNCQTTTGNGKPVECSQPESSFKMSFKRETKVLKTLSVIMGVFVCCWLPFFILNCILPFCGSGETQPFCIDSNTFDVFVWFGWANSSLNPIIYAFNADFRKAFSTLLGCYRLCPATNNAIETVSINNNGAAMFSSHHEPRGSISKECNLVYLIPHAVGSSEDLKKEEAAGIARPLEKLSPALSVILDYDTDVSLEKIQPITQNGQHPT
# D1 agonist: human D1 receptor agonism. HEK293 T-REx D1 cells, calcium flux, agonist mode. activation, % at 2 µM. 360,000 compounds, 1% hits. AID 504660; in the data active = activation above about 30%; also: 0% is about no effect
#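 Agonism was scored from calcium flux recorded over 180 s (1 read/s) after pintool compound addition, following a 10-cycle baseline. Cells were inducible force-coupled HEK293 TREx D1, plated overnight at 30 C and loaded with no-wash calcium dye.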
# D1 antag: blocks dopamine activation of the human D1 receptor | P21728 | HEK293 TREx D1 cells, calcium flux, dopamine EC80; active compounds read low | activity change, negative = inhibition, % at 10 µM | 360,000 compounds, 3.2% hits | AID 504652; in the data active = activity change below about -30%; also: % is scaled to controls: 0 for no effect and ±100 for the full control effect
#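 HEK293 T-REx cells expressing inducible, force-coupled D1 receptor; no-wash Ca dye, 30–90 min RT. Cmpd → 180 s read at 1 Hz → EC80 DA → 180 s read.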
# Starred values were filed as active, the others as inactive; u = inconclusive; x = no result shown; ! = not confirmed by another sample.
SMILES,DRD3 antagonist,DRD3 agonist,D1 potentiator,D1 agonist,D1 antag
COc1ccc(C)cc1NC(=O)C(=O)NCC(c1cccnc1)N1CCc2ccccc21 (configuration not stated),x,10,-2,1,6
CCn1c(COc2cccc(C)c2)nc2ccccc21,-6,8,-6,7,-32*!
O=C(O)c1ccc(Cl)c(S(=O)(=O)Nc2ccc(S(=O)(=O)N3CCCC3)cc2)c1,0,6,x,x,x
COc1ccc(Nc2nc(N3CCCC3)nc(N3CCCC3)n2)c(OC)c1,44,146*,3,-1,-4
CC(C)(C)NC(=O)C(c1c[nH]c2ccccc12)N(C(=O)Cn1nnc(-c2ccc(Cl)cc2)n1)c1ccccc1F (configuration not stated),33,1,50*,5,-7
COc1ccc(C(CNC(=O)CCNS(=O)(=O)c2ccc(Br)cc2)N2CCOCC2)cc1 (configuration not stated),-5,-19,x,x,x
Cc1cccc(N2CCN(C(=O)Nc3ccc(F)cc3)CC2C)c1 (configuration not stated),x,-1,-3,33*,-11
COc1cc(/C=N/Nc2nc(C)cc(C)n2)cc(OC)c1OC,-8,0,-1,4,8
O=C(CSc1nc(-c2cccs2)nc2cc(=O)[nH]n12)Nc1cccc(C(F)(F)F)c1,x,0,-2,6,-38*
COc1ccccc1NC(=O)Nc1ccnn1C1CCN(C(=O)C2CCOC2)CC1 (configuration not stated),-10,-2,x,x,x
CCCCNC(=O)CNC(=S)N(Cc1ccccc1F)C1CCCCC1,4,0,-3,0,-37*
N#C/C(=C\c1ccc(-c2ccc(C(=O)O)cc2)o1)c1nc2ccccc2[nH]1,6,-2,-2,43*,3
COc1ccc(CN2C(=NC(=O)C3CC3)SC3CS(=O)(=O)CC32)cc1OC (configuration not stated),14,-19,-6,2,-31*
CCN1C(=O)[C@H]2[C@H]3CN=C(SCc4ccc(C)cc4)N3[C@@](Cc3ccccc3)(C(=O)OC)[C@H]2C1=O,-57*,-55,x,x,x
Fc1ccc(N2CCN(Cc3ccccn3)CC2)cc1,-20,-15,-6,1,-10
Cc1cccc(NC(=O)c2sc3nc4c(cc3c2N)CN(C(C)C)CC4)c1,x,3,0,7,4
COc1ccc(-c2cc(C(=O)NCCc3ccccc3)c3c(-c4ccccc4)[nH]nc3n2)cc1OC,x,4,-1,4,2
C#CC(C)(CC)NC(=O)c1cc2c(n(-c3ccc(Cl)cc3)c1=O)CC(C)(C)CC2=O (configuration not stated),x,8,1,-1,-2
COc1cccc2c1OCC(CN1CCN(Cc3ccccc3)C(CCO)C1)=C2 (configuration not stated),-94*,-20,-2,5,-5
CC(=O)c1ccc(NC(=O)CN2CCC(C(=O)c3ccc4c(c3)OCCO4)CC2)cc1,-6,-2,-6,4,-4
O=C(COC(=O)COc1ccc(Cl)cc1)NC1CCCC1,-14,-4,2,4,-33*
CC1Nc2ncnc(N3CCc4ccccc4C3)c2N(Cc2ccc(Cl)cc2)C1=O (configuration not stated),0,-18,-2,3,-10
O=C(NC1CCCC1)c1cc(-c2ccccc2O)on1,-8,-2,-5,0,-2
CCCN1CCC(=O)N([C@H](CSc2ccc(OC)cc2)CC(C)C)CC1,u,-28,-2,0,-34*
Cn1c(=O)c2c(-c3ccccc3)n(-c3cc([N+](=O)[O-])ccc3O)cc2n(C)c1=O,-51*,-7,x,x,x
SMILES,DRD3 antagonist,DRD3 agonist,D1 potentiator,D1 agonist,D1 antag
NC(=O)c1ccc(-c2ccc(N3C(c4ccsc4)=Cc4ccc(F)cc4C3CC(=O)c3ccco3)cc2)cc1 (configuration not stated),0,4,x,x,x
CN(CC(=O)Nc1ccccc1Cl)CC(=O)c1c(N)n(Cc2ccccc2)c(=O)n(C)c1=O,7,6,9,2,-32*
Cc1cc(/C=C/c2ccc3cc(N(C)C)ccc3[n+]2C)c(C)n1-c1ccccc1,x,-14,x,x,x
Cc1ccc(NC(=O)c2cnc(N3CCN(c4ccccn4)CC3)c3ccccc23)c(Br)c1,89,44*,-3,0,8
CSc1ncc(C(=O)Nc2cc(C)cc(C)c2)c(-c2ccccc2)n1,x,-12,-1,0,10
CCOC(=O)c1ccc(CN(Cc2ccccc2C)S(=O)(=O)c2ccc(C(C)(C)C)cc2)cc1,x,-2,-2,13,2
CCOC(=O)C1CCN(Cc2cn[nH]c2-c2ccccc2)CC1,-66*,-8,-8,2,6
Cc1ccccc1NC(=O)CN1CCN(C(=O)c2ccco2)CC1,5,11,-6,3,-4
Cc1ccccc1NC(=O)CN(C)S(=O)(=O)c1cccc2nsnc12,x,-3,-3,-1,19
CCc1ccccc1NC(=O)C(C)n1nc(-c2ccc(C)c(C)c2)ccc1=O (configuration not stated),x,-1,2,-3,3
S=C(Nc1ccc(Br)cc1)NC1CCCC1,-18,-3,-7,16,-50*
CSc1ncccc1C(=O)NNC(=O)c1ccc(NS(=O)(=O)c2cccs2)cc1,0,0,5,0,-45*
CCCCCCCC(=O)Nc1cc(C(=O)NCCC)ccc1N1CCC2(CC1)CC(c1ccccc1)=NO2,-119*,48*,1,2,15
COC(=O)N/N=C/c1cc(N=Nc2ccccc2)ccc1O,-63*,-27,-6,5,-34*
COc1ccccc1NS(=O)(=O)c1cccc(C(=O)N/N=C/c2c(CO)cnc(C)c2O)c1,7,5,-7,13,-30*
CCCOC(=O)c1ccc(NC(=O)Cc2csc(C)n2)cc1,x,-7,-2,2,-17
CCc1ccc(NC(=O)CN(C)S(=O)(=O)c2ccc3c(c2)c(=O)n(C)c(=O)n3C)cc1,x,-12,-3,0,21
NNc1nc2sc3c(c2c(=O)[nH]1)CCc1ccccc1-3,-55*,-6,-2,-1,-1
COC(=O)c1sccc1NC(=O)Nc1ccc(C(C)=O)cc1,-5,8,0,-1,-33*
COC1=C(Br)C(=O)c2nc(C)ccc2C1=O,-119*,-17,x,x,x
O=C(CN1CCN(Cc2ccc3c(c2)OCO3)CC1)N1CCc2[nH]c3ccc(F)cc3c2C1,u,-7,-1,34*,-27
CCN(CC)CCCNc1oc(-c2ccccc2[N+](=O)[O-])nc1C#N,-56*,6,1,3,-5
Cc1cccc(Nc2c(-c3cccs3)nc3nc(C)cc(C)n23)c1,x,-14,0,8,10
